Measured values published in PubChem BioAssay (Tox21).
Records with an inconclusive call do not appear. Where a call stands in place of a potency, no number is given. Activity calls are given as the source filed them. The call rests on the fitted dose curve; in most records, active means well fitted cell-killing curve with a large enough effect in the repeat runs; inconclusive means weak or mixed curves, or effect the other way; inactive means flat fitted curve, though single readings scatter.

Assay: qHTS assay to identify small molecule that activate the aryl hydrocarbon receptor (AhR) signaling pathway - cell viability counter screen (AID 743086); further: nearly all actives have a fitted effect of over 45% in size
Settings: HepG2-AhR-luc viability, CellTiter-Fluor, 24 h; series mostly up to 70.3 µM
Text: U.S. Tox21 Program National Center for Advancing Translational Sciences [NCATS] NIH Chemical Genomics Center [NCGC] U.S. Environmental Protection Agency [EPA] National Institutes of Environmental Health Sciences [NIEHS] National Toxicology Program [NTP] U.S. Food and Drug Administration [FDA] Tox21 Assay overview: The Aryl hydrocarbon Receptor (AhR), a member of the family of basic helix-loop-helix transcription factors, is crucial to adaptive responses to environmental changes. AhR mediates cellular responses to environmental pollutants such as aromatic hydrocarbons through induction of phase I and II enzymes but also interacts with other nuclear receptor signaling pathways A cell based HepG2-AhR-luc assay (HG2L7.5c1 cell line, developed by Dr. Michael S. Denison, University of California at Davis) was used to assess the activation of AhR. HepG2 (human hepatocellular carcinoma) cells were stably transfected with an Ah receptor-responsive firefly luciferase reporter gene plasmid containing 20 dioxin responsive elements and luciferase reporter gene. Increased luciferase activity can be used to identify the compounds that induce AhR activation. The cytotoxicity of the compounds screened against the HepG2-AhR-luc cell line was tested in parallel by measuring the cell viability using CellTiter-Fluor assay in the same wells.
Tox21 Assay Protocol Summary: 4000 cells in 5 uL/well were dispensed into white wall/solid bottom 1536-well plates using a Multidrop Combi (Thermo Fisher Scientific Inc., Waltham, MA) dispenser. After the assay plates were incubated at 37C for 5 h, 23 nL of compound or DMSO vehicle was transferred to the assay plates by a pintool station (Kalypsys, San Diego, CA). The plates were incubated at 37C for 24 hr. For cell viability measurement, 1 ul/well of CellTiter-Fluor reagent (Promega, Madison, WI) was added into the assay plates using a Flying Reagent Dispenser (FRD) (Aurora Discovery, CA),and then the assay plates were incubated at 37C for 30 min. The fluorescence intensity in the plates was measured using a ViewLux plate reader (PerkinElmer, Shelton, CT), followed by the addition of 4 uL of ONE-Glo Luciferase Assay reagent (Promega) using an FRD (Aurora Discovery). After the assay plates were incubated at room temperature for 30 min, luminescence intensity was measured using a ViewLux plate reader (Perkin Elmer).
Potency means the concentration at half of the fitted maximal effect.

Compound | Potency
C1COCCN1 | inactive
C=C1C[C@H]2[C@@H]3C=C(C)C4=CC(=O)CC[C@]4(C)[C@H]3CC[C@]2(C)[C@@]1(OC(C)=O)C(C)=O | inactive
C[N+](C)(C)CCO | inactive
CCCCCC=O | inactive
C=C[C@@]1(C)CC(=O)[C@]2(O)[C@@]3(C)[C@@H](O)CCC(C)(C)[C@@H]3[C@H](O)[C@H](OC(C)=O)[C@@]2(C)O1 | inactive
CC1(C)C(C=C(Cl)Cl)C1C(=O)OCc1cccc(Oc2ccccc2)c1 (stereo not given) | inactive
c1ccc2c(c1)ccc1cc3c(ccc4ccccc43)cc12 | inactive
Oc1ccc(C(c2ccc(O)cc2)C(Cl)(Cl)Cl)cc1 | inactive
CCO[Si](CCCNC(N)=O)(OCC)OCC | inactive
C=CC(=O)OCCCC | inactive
CC(=O)[C@H]1CC[C@H]2[C@@H]3CC=C4C[C@@H](O)CC[C@]4(C)[C@H]3CC[C@]12C | inactive
COc1ccc2nc(N)sc2c1 | inactive
CC[C@]12CCCN3CCc4c(n(c5ccccc45)[C@@](O)(C(=O)OC)C1)[C@@H]32 | inactive
C[C@]12C=CC(=O)C=C1CC[C@H]1[C@@H]3C[C@@H](O)[C@](O)(C(=O)CO)[C@@]3(C)C[C@H](O)[C@@]12F | inactive
IC(I)I | inactive
Cc1ccc(C)c(O)c1 | inactive
CCCN1C=CN(C)C1 | inactive
C=CCCCCCCCCCC | inactive
NC[C@H](O)c1ccc(O)c(O)c1 | inactive
C1CN(SSN2CCOCC2)CCO1 | inactive

Compound | Potency
CC1=CC(C)(C)Nc2ccccc21 | inactive
C/C=C/C(=O)N(CC)c1ccccc1C | inactive
CC1(C)NC(=O)N(c2ccc([N+](=O)[O-])c(C(F)(F)F)c2)C1=O | inactive
C[C@]12CC[C@@H]3c4ccc(O)cc4CC[C@H]3[C@@H]1CC[C@@H]2O | inactive
O=C(CCCN1CCC(O)(c2ccc(Cl)cc2)CC1)c1ccc(F)cc1 | inactive
CC(C)(C)c1cccc(C(C)(C)C)c1O | inactive
CN(C)/N=N/c1nc[nH]c1C(N)=O | inactive
CC(=O)OC(C)C | inactive
CC(=O)[C@@]1(O)CC[C@H]2[C@@H]3C[C@H](C)C4=CC(=O)C=C[C@]4(C)[C@@]3(F)[C@@H](O)C[C@@]21C | inactive
Cc1ccc(N)c([N+](=O)[O-])c1 | inactive
COC(=O)CC(=O)OC | inactive
CC1(C)O[C@@H]2C[C@H]3[C@@H]4C[C@H](F)C5=CC(=O)C=C[C@]5(C)[C@@]4(F)[C@@H](O)C[C@]3(C)[C@]2(C(=O)CO)O1 | inactive
c1ccc2c(c1)ccc1ncccc12 | inactive
Clc1ccc(Sc2cc(Cl)c(Cl)cc2Cl)cc1 | inactive
Nc1ccc2c(c1)C(=O)c1ccccc1C2=O | 60 µM (active)
[O-]/[N+](=N\O)c1ccccc1 | inactive
Cc1cccc(Nc2ccccc2C(=O)O)c1C | inactive
C=CN1CCCC1=O | inactive
CC(=O)Oc1ccc(C(c2ccc(OC(C)=O)cc2)c2ccccn2)cc1 | inactive
C=CC(C)(O)CCC=C(C)C (stereo not given) | inactive
